Assay results from PubChem BioAssay (NCI).
About 83,000 compounds went through this panel and 20% of them were active in at least one assay; those are over-represented in the sample as a whole.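 A percent growth of 40 corresponds to 60% growth inhibition; 0 means no net growth; -100 means all cells died. Active threshold: below 10.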 Values without a mark were called inactive. Activity calls are given as the source filed them.

These compounds were tested on A498 renal (assay: NCI-60 one-dose screen, 48 h (100 = growth as untreated, 0 = no growth, -100 = all killed)). Details: 10 µM unless noted.

Question: For CCCCN1C=CCN(CCCC)C1, which growth is on record?
Answer: The growth was 78.4%.

Question: Cc1nn(-c2ccccc2)c(Cl)c1/C=N\N=c1/sc2ccccc2n1C was tested. Which growth did it give?
Answer: The growth was 83.1%.

Question: How did the growth turn out when COc1cc(CC(=O)n2ncc3ccc(N)cc32)cc(OC)c1OC was run?
Answer: The growth was 97.4%.

Question: Which growth does the source give for Cn1cc(-c2nc(-c3c[nH]c4c(Cl)nccc34)cs2)c2cc(Br)ccc21 here?
Answer: The growth was 72.3%.

Question: For CCNc1nc2ccc(Nc3ccnc4cc(Cl)ccc34)cc2[nH]1, which growth is on record?
Answer: The growth was 89.5%.

Question: Which growth does the source give for Cc1ncc(C(=O)Nc2ccc(CN3CCN(C)CC3)c(C(F)(F)F)c2)cc1C#Cc1cnc(N)cc1C#N here?
Answer: The growth was -35.5% (active).

Question: With COc1cc(/C=C\c2cc(/C=C\c3ccc(O)c(OC)c3)n(C(=O)COc3ccccc3)n2)ccc1O as the compound, how does the growth read?
Answer: Its growth is 11.2%.

Question: C[C@H](c1nc2ccc(N)cc2[nH]1)[C@H]1CC[C@H]2[C@@H]3CCC4=CC(=O)CC[C@]4(C)[C@H]3CC[C@]12C was tested. Which growth did it give?
Answer: Its growth is 70.3%.

Question: Which growth does the source give for CC(c1ccccc1)C(C(=O)c1ccccc1)c1ccccc1 (centres undefined) here?
Answer: Its growth is 93.3%.

Question: Which growth does the source give for N#CC1=C(N)Oc2c(ccc3ccccc23)C1c1ccccc1Cl (centres undefined) here?
Answer: Its growth is -10.3% (active).

Question: With N#CC(C(=O)/C(=N/NC(=O)c1ccccc1O)C(C#N)c1ccccc1)c1ccccc1 (centres undefined) as the compound, how does the growth read?
Answer: The growth was 30.9%.

Question: With C[C@@H](Nc1ncnc2ccc(-c3cnc(N)nc3)cc12)c1ccc(F)cc1 as the compound, how does the growth read?
Answer: Its growth is -13.5% (active).

Question: How did the growth turn out when Cc1cccc(C)c1N=c1oc2ccc(Cl)cc2nc1-c1ccccc1O was run?
Answer: Its growth is 95.3%.

Question: Which growth does the source give for COc1cc(C2C3=C(COC3=O)N(CCO)c3cc4c(cc32)CCC4)cc(OC)c1OC (centres undefined) here?
Answer: The growth was -20.4% (active).
